In the supplement of paper PMC10981050:
Several values for one entry are separate records, joined by “and”; a condition that tells them apart may be missing. Equal values may be shown once. Where a name gives a salt, the structure may show the parent alone.

Tests used:
Assay in all cases: cell viability relative to vehicle control; higher = less cytotoxic
Conditions in all cases: 10 µM
[1] = test system: K562
Procedure, shortened: (§1)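 Each screen used CRISPR-edited mutant and wild-type clones from four leukaemia lines. Compounds were acoustically dispensed at a single 10 µM dose, and CellTiter-Glo luminescence was read after 48 h with the supernatant first removed. Viability was analysed in Genedata Screener and given as percent of the on-plate vehicle control.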

[2] = test system: MARIMO
Procedure, shortened: as §1

[3] = test system: MOLM14
Procedure, shortened: as §1

[4] = test system: OCI-AML2
Procedure, shortened: as §1

SMILES	cell viability ([1]; SRSF2 genotype: SRSF2 P95H/wt)	cell viability ([1]; SRSF2 genotype: SRSF2 wt/wt)	cell viability ([2]; SRSF2 genotype: SRSF2 P95H/wt)	cell viability ([2]; SRSF2 genotype: SRSF2 wt/wt)	cell viability ([3]; SRSF2 genotype: SRSF2 P95H/wt)	cell viability ([3]; SRSF2 genotype: SRSF2 wt/wt)	cell viability ([4]; SRSF2 genotype: P95H/wt)	cell viability ([4]; SRSF2 genotype: wt/wt)
Cc1nc2c(O)cccc2c(=O)[nH]1	94.6% and 99.4%	114%	99.4%	93.8%	95.6%	101%	94.2%	108%
O=[N+]([O-])c1cn2c(n1)OC[C@@H](OCc1ccc(OC(F)(F)F)cc1)C2	94.3% and 98.1%	91.8%	92.7%	101%	97.8%	97.5%	98.9%	99.5%
CCn1c2ccccc2c2cc(CNCc3ccccc3OC)ccc21 [HLCL-61 hydrochloride]	81.8% and 88%	84.8%	73.9%	84.8%	75%	88.9%	65.8%	76.6%
CCOC(=O)c1cccc(N)c1 [Ethyl 3-Aminobenzoate methanesulfonate]	96.7% and 92.4%	85.1%	87.2%	96.5%	88.7%	96.5%	94.2%	90.7%
CCN1C(=O)CNc2ncc(-c3ccc(-c4nc[nH]n4)nc3C)nc21	13.8% and 18.5%	23.9%	27.5%	27.6%	9.85%	11.8%	8.07%	16.1%
CO/N=C(\C(=O)N[C@@H]1C(=O)N2C(C(=O)OCOC(=O)C(C)(C)C)=C(/C=C\c3scnc3C)CS[C@H]12)c1csc(N)n1 [Cefditoren pivoxil]	103% and 99.7%	101%	104%	111%	94.5%	103%	102%	111%
NC(=O)c1cc(F)cc2c1C(=O)N(C1CCN(C3CCC(F)(F)CC3)CC1)C2	97.3% and 103%	95.7%	96.4%	106%	82.6%	97.3%	87.5%	96.1%
C[C@]12C[C@@H](O)[C@@H]3C[C@@]1(O[C@@H]1O[C@H](CO)[C@@H](O)[C@H](O)[C@H]1O)[C@@]3(COC(=O)c1ccccc1)C(=O)O2 [Albiflorin]	103% and 108%	107%	96.9%	94.5%	104%	98.4%	98.3%	92.9%
COc1cc2oc(-c3ccc(O)cc3)cc(=O)c2c(O)c1[C@@H]1O[C@H](CO)[C@@H](O)[C@H](O)[C@H]1O[C@@H]1O[C@H](CO)[C@@H](O)[C@H](O)[C@H]1O [Spinosin]	106%	104%	106%	101%	106%	104%	99.2%	100%
C=C(C)[C@@H]1CC[C@]2(C)CC[C@]3(C)[C@H](CC[C@@H]4[C@@]5(C)CC[C@H](O)C(C)(C)[C@@H]5CC[C@]43C)[C@@H]12 [Lupeol]	106%	113%	109%	108%	105%	109%	108%	108%
O=C(Nc1cccnc1)c1cc(-c2ccnc(F)c2)ccc1OCc1ccccc1	97.4% and 102%	94.6%	97.5%	102%	104%	98.7%	95.8%	95.6%
NC[C@@](O)(c1ccc(Cl)cc1)c1ccc(-c2cn[nH]c2)cc1	34.7% and 19.4%	13%	52.9%	56.4%	29.3%	25.6%	13.8%	17.4%
CC(C)c1nc(N(C)S(C)(=O)=O)nc(-c2ccc(F)cc2)c1/C=C/[C@@H](O)C[C@@H](O)CC(=O)O [Rosuvastatin Calcium]	103% and 107%	101%	94.8%	96.5%	112%	105%	105%	102%
O=C(c1ccc(F)cc1)N1CCCC(c2nc(-c3ccc(F)cc3)no2)C1 (stereo not drawn)	75.7% and 78.6%	76.6%	66%	73.9%	80.1%	84.1%	64.8%	72.7%
CN(Cc1ccc(C(C)(C)C)cc1)Cc1cccc2ccccc12 [Butenafine HCl]	97% and 102%	91.6%	84.1%	105%	93.4%	98%	85.5%	101%
Cc1cc(=O)oc2cc(O)ccc12 [4-Methylumbelliferone (4-MU)]	107% and 96.8%	99.6%	98.5%	96.7%	102%	102%	100%	99.9%
Cc1nc2cccc(N)c2c(=O)n1C1CCC(=O)NC1=O (stereo not drawn) [Avadomide(CC-122)]	108% and 111%	111%	102%	92.7%	99.2%	98.2%	159%	169%
CS(=O)(=O)Nc1ccc([N+](=O)[O-])cc1Oc1ccccc1 [Nimesulide]	105% and 109%	99.8%	102%	108%	109%	103%	101%	110%
COC(=O)C1=C(C#N)NC(C)=C(C(=O)OC(C)C)C1c1cccc([N+](=O)[O-])c1 (stereo not drawn) [Nilvadipine (ARC029)]	81.2% and 85.3%	80.7%	76%	79.7%	80.9%	84.7%	103%	97.2%
NC(=O)c1cnc(NCCc2ccc(O)c(Cl)c2)nc1NCc1ccccc1	34.2% and 38.5%	33.3%	8.49%	5.28%	5.95%	1.62%	8.8%	13.2%
CO/N=C(\C(=O)N[C@@H]1C(=O)N2C(C(=O)[O-])=C(C[N+]3(C)CCCC3)CS[C@H]12)c1csc(N)n1 [Cefepime Dihydrochloride Monohydrate]	101% and 102%	106%	96.3%	109%	105%	107%	104%	113%

SMILES	cell viability ([1]; SRSF2 genotype: SRSF2 P95H/wt)	cell viability ([1]; SRSF2 genotype: SRSF2 wt/wt)	cell viability ([2]; SRSF2 genotype: SRSF2 P95H/wt)	cell viability ([2]; SRSF2 genotype: SRSF2 wt/wt)	cell viability ([3]; SRSF2 genotype: SRSF2 P95H/wt)	cell viability ([3]; SRSF2 genotype: SRSF2 wt/wt)	cell viability ([4]; SRSF2 genotype: P95H/wt)	cell viability ([4]; SRSF2 genotype: wt/wt)
COc1cc(/C=C/C(=O)OC[C@H]2O[C@H](O[C@]3(CO)O[C@H](CO)[C@@H](O)[C@@H]3OC(=O)/C=C/c3cc(OC)c(O)c(OC)c3)[C@H](O)[C@@H](O)[C@@H]2O)cc(OC)c1O [3,6'-Disinapoyl sucrose]	106% and 103%	101%	106%	109%	112%	105%	102%	105%
O=C(O)c1cccnc1 [Niacin (Nicotinic acid)]	108% and 98.1%	109%	99.3%	111%	103%	101%	74%	78.7%
CC(C)C[C@H](NC(=O)CNC(=O)c1cc(Cl)ccc1Cl)B(O)O [Ixazomib (MLN2238)]	2.07%	3.87%	0.76%	3.15%	0.41%	0.47%	0.44%	1.8%
O=C(O)[C@H](O)c1ccccc1 [(R)-(-)-Mandelic acid]	94% and 92.9%	89.4%	91.2%	105%	91.8%	92.6%	98.2%	106%
O=C(CCCCc1ccc2c(c1)OCO2)N1CCCCC1 [Tetrahydropiperine]	91.7% and 93.2%	97.2%	88.6%	102%	89.8%	93.9%	85%	88.3%
COC(=O)c1ccc(O)c(O)c1 [Methyl protocatechuate]	105%	105%	90.5%	101%	101%	109%	117%	97.9%
Cc1ccc(S(=O)(=O)n2c(N)nc3ccccc32)cc1	95.4% and 101%	97.9%	102%	104%	102%	104%	98.3%	97.2%
CC(C)C[C@@H]1NC(=O)[C@@H](C(C)C)NC(=O)[C@@H]2CCCN2C(=O)[C@@H](CC(=O)O)NC(=O)[C@@H](Cc2c[nH]c3ccccc23)NC1=O	101% and 105%	97%	101%	108%	99%	101%	103%	103%
C=CCc1ccc(O)c(-c2cc(CC=C)ccc2O)c1 [Magnolol]	85.6% and 95.6%	96.6%	99.5%	112%	93.9%	103%	86.2%	106%
O=C(c1ccc(OCCN2CCCCC2)cc1)c1c(-c2ccc(O)cc2)sc2cc(O)ccc12 [Evista (Raloxifene Hydrochloride)]	75.3% and 80.4%	81.3%	79.3%	77.8%	76.2%	81.3%	82.7%	77.2%
COc1ccc(C(=O)O)c(O)c1 [4-Methoxysalicylic acid]	104% and 95.4%	107%	98.6%	99.3%	98.1%	106%	101%	106%
Cn1c([N+](=O)[O-])cnc1COC(N)=O [Ronidazole]	95.1% and 89%	92.3%	97.3%	97.3%	96%	99.5%	90.8%	102%
CCC(C)C(NC(=O)C(C(C)CC)N(C)C(C)=O)C(=O)NC(C(=O)NC(CC(C)C)C(=O)C1(C)CO1)C(C)O (stereo not drawn) [Epoxomicin (BU-4061T)]	1.56% and 1.91%	0.91%	0.3%	0.71%	0.14%	0.17%	0.15%	0.14%
OC[C@@H](O)[C@@H](O[C@@H]1O[C@H](CO)[C@H](O)[C@H](O)[C@H]1O)[C@H](O)[C@@H](O)CO [Lactitol]	101% and 92.3%	98.9%	94.4%	100%	99.8%	101%	91%	95.1%
C=C[C@]1(C)C[C@@H](OC(=O)CSC(C)(C)CNC(=O)[C@H](N)C(C)C)[C@]2(C)[C@H](C)CC[C@]3(CCC(=O)[C@H]32)[C@@H](C)[C@@H]1O [Valnemulin HCl]	83.2% and 84.6%	75.3%	74%	74.9%	80.8%	80%	60.7%	65.5%
Nc1ccc(S(=O)(=O)Nc2cncc(Cl)n2)cc1 [Sulfalozine sodium]	101% and 97.3%	104%	103%	111%	92.7%	102%	107%	88.8%
CC(C)NCC(O)c1ccc(NS(C)(=O)=O)cc1 (stereo not drawn) [Sotalol HCl]	106% and 102%	95.7%	101%	109%	104%	102%	106%	102%
Nc1cc(F)ccc1NC(=O)/C=C/c1cnn(C/C=C/c2ccccc2)c1	89.5% and 93.8%	83.6%	77.8%	100%	90.5%	94.2%	104%	87.4%
COCCCC/C(=N\OCCN)c1ccc(C(F)(F)F)cc1 [Fluvoxamine maleate]	94.3% and 95.6%	98.9%	80.8%	91.5%	87.8%	98%	93.9%	88.2%
CC1OC(OC2CCC3(C)C(CCC4(C)C3C=CC3=C5CC(C)(C)CCC5(CO)C(O)CC34C)C2(C)CO)C(O)C(OC2OC(CO)C(O)C(O)C2O)C1O (stereo not drawn) [Saikosaponin B2]	93.5% and 88.7%	86.8%	91.5%	106%	96.3%	95.1%	93.9%	100%
